Potency and activation data for 15 compounds are collected here from PubChem BioAssay (NCATS).

Results filed as inconclusive are left out. Entries that show only a call come without a potency. Values without a mark were called inactive. Calls of active or inactive are those of the source. Calls follow the shape of the dose curve; as a rule, active = well fitted activation curve with a large enough effect; inconclusive = small, poorly fitted or top-dose-only effect, or another doubt; inactive = no such curve, though single readings can be large or run the other way.
Potency is read from the fitted curve at half-maximal effect.

This assay concerns the target Rap guanine nucleotide exchange factor 3 (Homo sapiens) (UniProt O95398). In words: Counterscreen qHTS for agonist of cAMP-regulated guanine nucleotide exchange factor 3 (EPAC1) (AID 1645889). Also: nearly all actives have a fitted effect of over 40% in size. Particulars: EPAC1 Rap1B-BODIPY-GDP exchange, fluorescence; series mostly up to 154 µM. The method in brief: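 Measured: fluorescence of BODIPY-GDP bound to Rap1B, which falls as exchange proceeds. Conditions include 50 uM competing GDP, 5 and 30 min reads, and a later cAMP challenge for antagonist detection.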
For orientation: Counterscreens check selectivity or assay interference.
Take `CCc1nc2ccccc2c(=O)n1-c1ccccc1OC`: the Potency result was “inactive”.

Take `O=C(c1cc(Cl)cc(Cl)c1)N1Cc2ccccc2-n2nncc2C1`: the activation is 5.77% [at 30.8 µM].

On to `COc1ccc(C(=O)C2CN(C)CC2c2ccc(Cl)cc2)cc1` (stereo not given), for which the activation is 27.2% [at 30.8 µM].

For `COC(=O)C1=C(c2ccc3ccccc3c2)C[C@@H]2CC[C@H]1N2C(=O)NC1CC1`, the Potency entry is “inactive”.

For `COC(=O)C1=C(c2cc3ccccc3s2)C[C@@H]2CC[C@H]1N2C(=O)NC1CC1`, the Potency entry is “inactive”.

Regarding `Cc1cc(OC(C)C(=O)N[C@H](C(=O)O)c2ccccc2)c2c3c(c(=O)oc2c1)CCC3` (stereo not given in full), the Potency result was “inactive”.

On to `O=C1NC(=O)N(Cc2ccc(F)cc2)C(=O)/C1=C\c1ccc([N+](=O)[O-])s1`, for which the Potency is 22.4 µM (active).

As to `COc1ccc(N=Cc2c(O)n(Cc3ccccc3)c(=S)[nH]c2=O)c(OC)c1`, the Potency result is “inactive”.

As for `Cn1cc(C=C2C(=O)NC(=O)NC2=O)c2ccccc21`, the Potency entry was “inactive”.

For `CC[C@@H]1c2ccccc2[C@@H]2CC[C@H]1N2c1ccccc1`, the activation is -4.47% [at 30.8 µM].

`O=C(O)CC1OCC=C2CN3CCC45C6=CC(=O)C(=O)C([N+](=O)[O-])=C6NC4C1C2CC35` (stereo not given): the Potency entry is “inactive”.

With `OC1/C(=C/c2ccc(C(F)(F)F)cc2)N2CCC1CC2` (stereo not given), the Potency result is “inactive”.

As to `O=C1NC(=S)N(c2ccccc2)C(=O)/C1=C/c1ccco1`, the Potency entry is “inactive”.

Turning to `COc1ccc(OC)c(N2C(=O)NC(=O)/C(=C/c3ccc([N+](=O)[O-])s3)C2=O)c1`, the activation was 21.8% [at 30.8 µM].

With `CC1=C(O)C(=O)C=C2C1=CC=C1C2(C)CCC2(C)C3CC(C)(C(=O)O)CCC3(C)CCC12C` (stereo not given), the Potency result was “inactive”.
